# Measurements: PubChem BioAssay AID588519 (ICCB-Longwood Screening Facility, Harvard Medical School, 2011)
# The whole screen tested about 150,000 compounds, of which about 1,000 (0.67%) were called active. The sample holds actives, similar compounds and a random draw of the others, so the mix is not that of the screen. Cut-off read from the data, not from the text of the source: active = % elongation below about 90%; inactive = the rest, inconclusive results apart.
# Target: Genome polyprotein (Poliovirus type 1 (strain Mahoney)) (UniProt P03300)
# Test: inhibitors of poliovirus polymerase RNA elongation – biochemical, fluorescence polarization, total intensity, primary screen (AID 588519); for z-score: compound at 16.7 µg/mL
# Details: stronger effect = lower value; for % elongation: compound at 16.7 µg/mL; for z-score: measured here: FP z-score
# [1] = measured here: total intensity read-out
# Sequence of Genome polyprotein (Poliovirus type 1 (strain Mahoney)) (P03300 1749-2209 limits assumed): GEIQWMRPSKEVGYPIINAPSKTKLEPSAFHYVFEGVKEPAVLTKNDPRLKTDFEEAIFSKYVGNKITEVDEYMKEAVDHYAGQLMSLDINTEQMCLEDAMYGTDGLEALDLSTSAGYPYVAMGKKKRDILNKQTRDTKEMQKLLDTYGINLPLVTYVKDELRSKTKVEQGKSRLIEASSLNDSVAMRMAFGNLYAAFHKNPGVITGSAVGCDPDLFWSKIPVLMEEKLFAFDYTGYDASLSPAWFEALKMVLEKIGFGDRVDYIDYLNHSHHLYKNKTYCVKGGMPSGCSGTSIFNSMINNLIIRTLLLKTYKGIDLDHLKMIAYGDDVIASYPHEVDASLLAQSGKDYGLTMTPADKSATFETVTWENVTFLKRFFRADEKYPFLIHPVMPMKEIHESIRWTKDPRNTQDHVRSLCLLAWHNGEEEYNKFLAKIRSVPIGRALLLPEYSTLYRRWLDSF
SMILES,% elongation,z-score,% elongation [1] [%]
Cc1ccccc1CN1CCCN(Cc2ccccc2)S1(=O)=O,103% (inactive),0.1,99
CCn1c(=O)c(=O)n(CC)c2cc(N3CCCCC3)c(NC(=O)c3cccc(F)c3)cc21,104% (inactive),-0.3,107
CCCCCC(=O)Nc1cc(-c2nc3cc(C)cc(C)c3o2)ccc1C,103% (inactive),0.3,102
O=c1c(Cl)c(NC2CC2)cnn1-c1ccccc1,102% (inactive),0.2,103
CS(=O)(=O)c1nc2ccccc2[nH]1,104% (inactive),0.4,107
CCOC(=O)C1=C(C)NC(=O)NC1c1ccccc1 (stereo unspecified),101% (inactive),-0.1,102
CNC(=O)C1Cc2cc(S(=O)(=O)N3CCCC3)ccc2N1C(C)=O (stereo unspecified),99% (inactive),-1.3,103
C=C(C)CNC(=S)NN,83% (active),-1.3,86
O=C(Nc1sc2c(c1C(=O)NCCc1ccccc1)CCC2)c1ccco1,103% (inactive),0.4,105
COc1ccc(C/C(C#N)=C/N2CCN(c3ccccc3F)CC2)cc1,102% (inactive),0.1,107
O=C(O)c1ccc2nc[nH]c2c1,100% (inactive),-0.4,108
Cc1cc(C)c2nc3nc(C)cc(C)c3c(N)c2c1,90% (active),-2.4,76
COc1ccc(Cc2nnc(SCC(=O)Nc3ccc(S(=O)(=O)N4CCCCCC4)cc3)o2)cc1,104% (inactive),0.4,102
CCc1cc(=O)oc2c(C)c3c(cc12)CN(Cc1ccccc1)CO3,100% (inactive),-0.7,104
CCCN(Cc1nc2cc(Cl)ccc2c(=O)[nH]1)C(=S)NC,99% (inactive),-0.3,99
CCN(C(=O)c1sc2nc3n(c(=O)c2c1C)CCCC3)c1ccccc1,100% (inactive),-1.2,100
CCN1CCN(C2=Nc3c(Cl)cc(Cl)c4cccc2c34)CC1,45% (inactive),-6.5,247
O=C(CSc1nnc(-c2c[nH]c3ccccc23)o1)NCC1CN(Cc2ccccc2)CCO1 (stereo unspecified),105% (inactive),0.1,109
CCOc1ccccc1N(CC(=O)NC)S(C)(=O)=O,102% (inactive),0.4,103

SMILES,% elongation,z-score,% elongation [1] [%]
Cc1ccc(-c2nc(S(=O)(=O)c3ccc(C)cc3)c(N3CCCCCC3)o2)cc1,100% (inactive),-1.6,104
CCOc1ccc(NC(=O)c2c(NC(=O)Cc3ccccc3)sc3c2CCCCC3)cc1,75% (active),-5,78
O=C(COC(=O)c1cc(=O)[nH]c2ccccc12)NCc1ccco1,107% (inactive),0.6,101
N#Cc1ccc(COC(=O)Cc2noc3ccccc23)cc1,109% (inactive),0.7,104
CC[N+](CC)=c1scc(-c2ccc(Cl)cc2)s1,102% (inactive),-0.2,110
CCOc1ccccc1NC(=O)Cn1c2ncccc2c(=O)n1-c1ccc(C)c(C)c1,107% (inactive),0,105
O=C(O)CCCN1C(=O)c2ccccc2Sc2ncccc21,101% (inactive),-0.2,105
O=C(CSc1nc2c(c(=O)[nH]1)CN(Cc1ccc3c(c1)OCO3)CC2)Nc1cc(F)ccc1F,108% (inactive),0,107
O=C1CCC(=O)N1OCC1CCCN2CCCCC12 (stereo unspecified),104% (inactive),0.1,108
COc1ccccc1NC(=O)Nc1cc(C(C)(C)C)nn1-c1ccccc1,105% (inactive),0.5,102
COC(=O)CC(N)c1ccc(Cl)cc1 (stereo unspecified),103% (inactive),0.2,106
N#Cc1c(/N=C/c2c(O)[nH]c(=O)[nH]c2=O)sc2c1CCC2,110% (inactive),1.2,130
Cc1[nH]nc2c1C1C(C2)C1(C)C (stereo unspecified),76% (active),-7.4,105
C=CCSc1nnc(NC(=O)CSc2nc(C)cc(=O)[nH]2)s1,88% (active),-4,65
O=C(O)/C(=C/C(=O)c1ccccc1)Nc1ccc(OC(F)(F)F)cc1,103% (inactive),0,111
Nc1[nH]c(=S)sc1C(=O)Nc1nccs1,70% (active),-3.3,75
COc1ccc(-c2csc(=Nc3ccccc3)n2C)cc1,105% (inactive),0.5,102
O=C(CNc1ccccc1N1CCCCC1)N1CCc2ccccc21,102% (inactive),0.1,94
CCc1ccccc1N1CC(c2nc3ccccc3n2CCCCOc2ccccc2)CC1=O (stereo unspecified),63% (active),-7.7,68

SMILES,% elongation,z-score,% elongation [1] [%]
N#CSc1ccc(N)c(Br)c1,75% (active),-3.8,83
CCOc1ccc(-c2ccc(NS(=O)(=O)c3ccccc3)cc2)nn1,102% (inactive),0.9,104
O=C(O)CSc1ccc(S(=O)(=O)N2CCCC2)cn1,105% (inactive),0.2,99
CN(C)/C=C1/C(=O)Nc2ccccc21,98% (inactive),-0.1,103
COc1ccc(OCCCn2c(C3CC(=O)N(c4ccc(F)cc4)C3)nc3ccccc32)cc1 (stereo unspecified),109% (inactive),0.4,110
Cn1c(=O)c(=O)n(C)c2cc(NC(=O)c3ccccc3Br)ccc21,109% (inactive),1.1,113
C=CCN1CCN(C(c2ccc(C)cc2)c2nnnn2C2CCCC2)CC1 (stereo unspecified),103% (inactive),0.4,102
Cc1cc(C)c2nc(-c3ccco3)cc(C(=O)O)c2c1,96% (inactive),-1.9,93
CCSc1nnc(NC(=O)c2ccc(C)c(S(=O)(=O)N(CC)CC)c2)s1,100% (inactive),-0.5,98
CCOC(=O)c1cnc2c(C)c(C)ccc2c1NCCCN(C)C,69% (active),-5,53
CC(C)OC(=O)Nc1ccccc1,106% (inactive),0.8,110
CCOc1ccccc1N(CC)C(=O)Nc1cn(C)c(=O)c2ccccc12,103% (inactive),-0.7,104
Cc1noc(C)c1CSc1nnc(-c2ccccc2Br)n1Cc1ccccc1,96% (inactive),-0.6,102
CC(c1ccccc1)n1c(N)c(C#N)c2nc3ccccc3nc21 (stereo unspecified),97% (inactive),-1.4,106
CC(NC(=O)C1CCCN1C(=O)c1cccs1)c1ccc(-n2ccnc2)cc1 (stereo unspecified),100% (inactive),-0.2,104
CN1CCc2c(c(S)[nH]c(=S)c2C#N)C1,-17% (active),-18.2,48
COc1cccc(NC(=O)CN(C)CC(=O)Nc2ccc3c(c2)CCC3)c1,100% (inactive),-0.4,101
Cc1ccc(-n2cc[nH]c(=O)c2=O)cc1,103% (inactive),0.3,102
CCN(CC)S(=O)(=O)c1cc(C(=O)N2CCN(Cc3ccc4c(c3)OCO4)CC2)ccc1Cl,109% (inactive),0.8,109
